# Screening results (PubChem)
# Mot1-301 SUMO = blocks SUMOylation pathway, rescuing yeast Mot1-301 growth | S. cerevisiae Mot1-301 growth rescue, ATP luminescence, 38.5C; percent above DMSO median, 100 means doubled | actives 1% (n = 320,000) | growth rescue, % at 18.8 µM;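 active = every valid replicate shows activation above 250% relative to neutral control wells; inactive = the rest, any valid replicate at or below 250%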
# tim10-1 inh = inhibits growth of tim10-1 mutant yeast | S. cerevisiae tim10-1 ts strain growth, BacTiter-Glo, 24 h | inhibition, % at 20 µM | actives 2.2% (n = 330,000);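 active = inhibition of at least 40%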;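 also: mutant grown at 25 °C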
# tim23-1 inh = inhibits growth of tim23-1 mutant yeast; S. cerevisiae tim23-1 growth, BacTiter-Glo luminescence, 24 h; inhibition, % at 20 µM; actives 1.3% (n = 330,000); AID 463212;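 active = growth inhibition of the mutant yeast at or above 50%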;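 also: temperature-sensitive mutant grown at 25 °C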
# TIM10 inh = growth inhibitors of TIM10 yeast strain; actives 1.4% (n = 330,000); inhibition, % at 10 µM; S. cerevisiae TIM10 strain growth, BacTiter-Glo luminescence, 24 h; AID 463195;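 active = inhibition of 40% or more at the single tested concentration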;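 also: wild-type TIM10 isogenic control strain grown at permissive 25 °C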
# PfHsp90 set2 = growth inhibition of yeast expressing Plasmodium Hsp90. actives 0.32% (n = 310,000). S. cerevisiae expressing PfHsp90, BacTiter-Glo ATP, 48 h; yeast lacking PDR1 and PDR3 efflux regulators. inhibition, % at 9.4 µM;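 active = every replicate shows inhibition above about 80%, whatever the replicate mean, limit read from the data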
# Yeast Mot1 SUMO = SUMO pathway inhibitors in yeast Mot1-301 growth; shares compounds with Mot1-301 SUMO; S. cerevisiae Mot1-301 galactose growth, ATP luminescence, 24 h; -100 = growth of slx-deleted rescue strain; growth activity, percent, % at 42 µM; 2,300 tested, under 10 active; AID 493004;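 active = Signal drops as the depositor expects, and the fitted half-maximal dose is no more than ten times the top valid tested dose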;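 also: more negative values mean stronger growth rescue toward the control strain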
# A number is an active result; - = inactive; . = not tested or not shown; + = active, no number. Only some compounds are listed: those with a hit (about 4.4% of all), similar ones and a draw of the others.
SMILES,Mot1-301 SUMO,tim10-1 inh,tim23-1 inh,TIM10 inh,PfHsp90 set2,Yeast Mot1 SUMO
O=C(/C=C\Nc1ccc2c(c1)OCO2)c1ccc2c(c1)OCO2,-,-,-,-,-,.
S=C(NCCc1ccccc1)Nc1ccccc1Cl,529.9,-,-,-,-,-
Fc1ccc(-c2nnc3ccc(N4CCCC4)nn23)cc1,775.1,-,-,-,-,-
O=C(COc1ccc(Cl)cc1)NCCCNC(=O)c1ccccn1,565,-,-,-,-,-
CCC(=O)N1CCc2cc(Br)cc(S(=O)(=O)CCC(=O)N(CC)CC)c21,-,-,-,-,-,.
Cc1cc(OCC(=O)O/N=C(\N)Cc2cccs2)ccc1Br,-,-,-,-,-,.
O=C(CSc1nnc(NC(=O)CN2CCOCC2)s1)Nc1ccccc1,+,-,-,-,-,-
COc1cc2nc(CN(C)Cc3ccc(SC)cc3)[nH]c(=O)c2cc1OC,-,-,-,-,-,.
O=C(NCc1csc(-c2cccs2)n1)Nc1ccc(F)cc1F,438,-,-,-,-,-
CCN1CCCC1CN(Cc1cc2ccc(C)cc2[nH]c1=O)C(=S)Nc1ccccc1C(=O)OC (centres undefined),+,-,-,-,-,-
COc1ccccc1NC(=O)c1nn(-c2cccc(C(F)(F)F)c2)ccc1=O,+,-,-,-,-,-
COC(=O)Cn1c(=NC(=O)c2ccc(S(=O)(=O)N3CCOCC3)cc2)sc2cc(S(N)(=O)=O)ccc21,-,-,-,-,-,.
Cn1cccc1/C=C1\Cc2ccccc2C1=O,-,-,-,-,-,.
COc1ccccc1NC(=S)N(C(C)C)C(C)c1ccccn1 (centres undefined),.,-,-,-,.,.
Cc1sc2ncn(CC(=O)N3CCC(C(N)=O)CC3)c(=O)c2c1S(=O)(=O)N1CCOCC1,-,-,-,-,-,.
Cc1ccc(SC[C@H](C)CN2CC[C@H](C)CCC2=O)cc1,460.3,-,-,-,-,-
Cc1cccc(N=Nc2c(C)[nH]n(C(N)=S)c2=O)c1C,-,-,-,-,.,.
COc1ccccc1/C=C/C(=O)c1c2c(c(C)[nH]c1=O)CCCC2,-,-,-,-,-,-
N#CCSc1ccccc1NC(=O)COC(=O)CCN1C(=O)C2CC=CCC2C1=O (centres undefined),-,-,-,-,-,.
CC(C)CN(C(=O)CSc1nnc(-c2cccs2)n1N)c1c(N)n(Cc2ccccc2)c(=O)[nH]c1=O,-,-,-,-,.,.
Cc1nn(CC(=O)Nc2ccccn2)c(C)c1[N+](=O)[O-],424,-,-,-,-,-
COc1ccc(S(=O)(=O)NC2CCCC2)cc1C(N)=O,-,-,-,-,-,.
O=C(O)C1C2CCCCC2=C2CCCCC2C1C(=O)c1ccccc1 (centres undefined),394,-,-,-,-,-
CCOC(=O)c1c(N)sc(C(=O)N2CCCC(C(N)=O)C2)c1C (centres undefined),933.1,-,-,-,-,-
CCOC(=O)CC1CCCCN1C(=O)CCCn1nnnc1CN1CCC(C)CC1 (centres undefined),-,-,-,-,-,.
SMILES,Mot1-301 SUMO,tim10-1 inh,tim23-1 inh,TIM10 inh,PfHsp90 set2,Yeast Mot1 SUMO
O=C(NCCN1CCOCC1)Nc1ccc(Cl)cc1Cl,901,-,-,-,-,-
COc1ccc(OC(=O)c2ccc(Cl)cc2)c(C(C)=O)c1,407.5,-,-,-,-,-
CCN(Cc1nc2cc(Cl)ccc2c(=O)[nH]1)C(=O)c1ccc(C)c(NC(=O)c2ccco2)c1,-,-,-,-,-,.
COc1ccccc1N(C)S(=O)(=O)c1ccc(C(=O)N(C)Cc2ccc(OC(F)F)cc2)cc1,.,-,-,-,-,.
O=C(CN1C(=O)NC2(CCCC2)C1=O)Nc1ccc(F)c([N+](=O)[O-])c1,-,-,-,-,-,.
C=CCOc1ccc(C(c2c(C)n(C)n(-c3ccccc3)c2=O)c2c(C)n(C)n(-c3ccccc3)c2=O)cc1,-,-,-,-,-,.
COc1ccc(N2C(=O)CCC(C(=O)NCc3cccnc3)C2c2ccc(OC)c(OC)c2)cc1 (centres undefined),358.6,-,-,-,-,-
Cc1cccc(C)c1NC(=O)CN1CCN(C(=O)c2ccc(OCc3cn4ccccc4n3)cc2)CC1,-,-,-,-,.,.
COc1ccc(NC(=O)CSc2ncccc2C(=O)OC(C)C)cc1OC,-,-,-,-,.,.
CCc1ccc2c(CC(=O)Nc3cccc(S(=O)(=O)N4CCOCC4)c3)coc2c1,-,-,-,-,-,.
O=C(Nc1ccccc1F)C1CCN(C(=O)Cc2ccccc2)CC1,683.7,-,-,-,-,-
COc1ccc(N2CCN(C(=O)c3ccc(C)cc3)CC2)c([N+](=O)[O-])c1,-,-,-,-,-,.
O=C(CSc1nnc(-c2ccccc2)o1)N1CCc2ccccc2C1,-,-,-,-,.,.
O=C(COC(=O)Cc1c(F)cccc1Cl)NC(=O)Nc1ccccc1F,-,-,-,-,.,.
Cc1[nH]c(=O)[nH]c(=O)c1S(=O)(=O)Nc1ccc(F)cc1F,-,-,-,-,-,.
Cc1cccc(NC2=C/C(=N/S(=O)(=O)c3cccs3)c3ccccc3C2=O)c1,-,.,.,.,-,.
O=C(C1=C(c2ccccc2)C(=O)c2ccccc2C1=O)c1ccccc1,.,.,.,.,-,.
S=C(Nc1ccccc1Cl)N1CCOCC1,651,-,-,-,-,-
CN(C)c1oc(-c2ccccc2Cl)nc1S(=O)(=O)c1ccccc1,635.9,-,-,-,-,-
O=C(O)/C=C/c1cccnc1,399,-,-,-,-,-
COc1cc2nc(N3CCNCC3)nc(N)c2cc1OC,-,-,-,-,-,.
OC(COC1CCCCC1)CN1CCCCC1 (centres undefined),-,-,-,-,-,.
COCCN(C(=O)CSc1nnc(-c2ccc(C)cc2)n1N)c1c(N)n(Cc2ccccc2)c(=O)[nH]c1=O,516,-,-,-,-,-
N=c1sccn1CC(=O)Nc1cccc(S(N)(=O)=O)c1,488.9,-,-,-,-,-
O=C(O)c1cc(S(=O)(=O)Nc2ccc(OCc3ccccc3)cc2)ccc1Br,414,-,-,-,-,-
SMILES,Mot1-301 SUMO,tim10-1 inh,tim23-1 inh,TIM10 inh,PfHsp90 set2,Yeast Mot1 SUMO
CN(C)c1ccc(C(CNS(=O)(=O)c2ccc([N+](=O)[O-])cc2)N2CCOCC2)cc1 (centres undefined),575.4,-,-,-,-,-
COc1cc2nc(CSc3ncn[nH]3)[nH]c(=O)c2cc1OC,556,-,-,-,-,-
COCCn1c(=NC(=O)c2ccc(S(=O)(=O)N3CCOCC3)cc2)sc2cc(S(N)(=O)=O)ccc21,552,-,-,-,-,-
Cc1oc2ccc(O)cc2c1C(=O)c1ccc(Cl)cc1,-,-,-,-,-,.
CC(C)[N+]1(C)[C@@H]2CC[C@@H]1CC(OC(=O)C(CO)c1ccccc1)C2 (some centres undefined),371,-,.,-,-,-
CN(c1cccnc1)c1ncnc2[nH]ncc12,+,-,-,-,-,-
O=C(CC(Nc1ccccc1)C(=O)O)c1ccccc1 (centres undefined),-,-,-,-,-,.
Cc1ccc(-c2noc(C3CCCN(S(=O)(=O)c4ccc5ccccc5c4)C3)n2)o1 (centres undefined),765.4,-,-,-,-,-
